# Reference: PMC7862700, “An all-to-all approach to the identification of sequence-specific readers for epigenetic DNA modifications on cytosine”
# Assays:
# Experiment in all cases: DAPPL (digital affinity profiling via proximity ligation, sequencing); 10 mM Tris-HCl pH 7.5, 50 mM NaCl, 1 mM DTT, 4% glycerol, room temperature, 30 min; GST-TFs on glutathione beads, 16-mer random dsDNA library, 0.1% formaldehyde crosslink after washing; high values mean tight binding
# Details in all cases: protein: recombinant; tags: N-terminal GST; dsDNA, one strand shown
# [1] = target: T1, GABPA (Homo sapiens, UniProt Q06546 1-454)
# T1 sequence: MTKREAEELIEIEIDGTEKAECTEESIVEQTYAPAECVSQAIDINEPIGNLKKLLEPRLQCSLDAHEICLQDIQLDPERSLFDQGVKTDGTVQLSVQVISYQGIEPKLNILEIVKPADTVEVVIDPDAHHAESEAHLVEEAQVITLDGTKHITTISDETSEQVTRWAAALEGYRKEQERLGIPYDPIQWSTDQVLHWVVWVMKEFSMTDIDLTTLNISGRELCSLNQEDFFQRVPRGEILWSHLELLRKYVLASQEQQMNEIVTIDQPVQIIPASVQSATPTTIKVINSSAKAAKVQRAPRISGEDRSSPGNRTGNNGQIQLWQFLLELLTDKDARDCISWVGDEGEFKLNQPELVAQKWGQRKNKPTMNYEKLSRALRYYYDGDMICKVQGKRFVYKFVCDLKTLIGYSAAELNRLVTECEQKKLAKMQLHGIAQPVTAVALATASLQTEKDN
# How it was run: (§1)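 A tag-only sample was pooled with DNA-barcoded human transcription factors that had been expressed in yeast as GST fusions and captured on glutathione beads. The pools were incubated for 30 min at room temperature with 200 nmole of a random double-stranded 16-mer DNA library in Tris/NaCl/DTT/glycerol buffer, then washed, crosslinked with 0.1% formaldehyde, proximity-ligated (BsaI/T4 ligase, 1 h, 37 °C), PCR-amplified and sequenced on an Illumina NextSeq500. Binding signal is each hexamer's read frequency for a factor divided by its frequency for the tag-only sample.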
# [2] = target: T2, EHF (Homo sapiens, UniProt Q9NZC4 1-300)
# T2 sequence: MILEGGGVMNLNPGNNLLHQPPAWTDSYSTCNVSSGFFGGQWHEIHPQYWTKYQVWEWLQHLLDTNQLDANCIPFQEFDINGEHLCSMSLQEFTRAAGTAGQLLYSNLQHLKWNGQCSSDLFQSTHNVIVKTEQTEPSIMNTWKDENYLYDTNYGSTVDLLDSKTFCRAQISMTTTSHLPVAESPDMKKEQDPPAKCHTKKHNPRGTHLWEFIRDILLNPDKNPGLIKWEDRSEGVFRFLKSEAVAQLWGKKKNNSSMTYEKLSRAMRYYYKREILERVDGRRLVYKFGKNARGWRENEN
# How it was run: as §1
# [3] = target: ETV5 (Homo sapiens, UniProt P41161 1-510)
# How it was run: as §1
# [4] = target: ELF4 (Homo sapiens, UniProt Q99607 1-663)
# How it was run: as §1
# [5] = target: T3, ELK4 (Homo sapiens, UniProt P28324-2 1-405)
# T3 sequence: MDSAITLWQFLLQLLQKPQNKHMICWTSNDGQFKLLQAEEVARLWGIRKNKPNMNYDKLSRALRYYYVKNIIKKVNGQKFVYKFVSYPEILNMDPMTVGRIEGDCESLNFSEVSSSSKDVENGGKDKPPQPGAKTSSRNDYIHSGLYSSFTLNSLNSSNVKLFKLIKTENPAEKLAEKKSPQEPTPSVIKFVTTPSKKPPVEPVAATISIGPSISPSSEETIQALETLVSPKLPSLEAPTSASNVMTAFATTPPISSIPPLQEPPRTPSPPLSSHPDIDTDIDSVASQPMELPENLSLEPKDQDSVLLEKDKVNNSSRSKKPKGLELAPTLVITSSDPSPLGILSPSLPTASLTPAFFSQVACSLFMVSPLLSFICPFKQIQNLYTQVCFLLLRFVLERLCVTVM
# How it was run: as §1
# [6] = target: T4, ETV2 (Homo sapiens, UniProt O00321 1-342)
# T4 sequence: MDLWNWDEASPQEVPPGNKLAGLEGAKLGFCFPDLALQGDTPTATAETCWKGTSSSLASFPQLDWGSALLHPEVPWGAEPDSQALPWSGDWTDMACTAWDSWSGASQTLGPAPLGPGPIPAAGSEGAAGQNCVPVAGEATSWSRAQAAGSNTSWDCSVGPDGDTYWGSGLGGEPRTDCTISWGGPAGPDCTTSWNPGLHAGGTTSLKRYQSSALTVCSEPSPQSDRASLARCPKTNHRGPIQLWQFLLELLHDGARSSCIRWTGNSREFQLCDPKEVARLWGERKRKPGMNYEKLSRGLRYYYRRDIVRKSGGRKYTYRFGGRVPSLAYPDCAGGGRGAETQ
# How it was run: as §1
# [7] = target: T5, ELF3 (Homo sapiens, UniProt P78545 1-371)
# T5 sequence: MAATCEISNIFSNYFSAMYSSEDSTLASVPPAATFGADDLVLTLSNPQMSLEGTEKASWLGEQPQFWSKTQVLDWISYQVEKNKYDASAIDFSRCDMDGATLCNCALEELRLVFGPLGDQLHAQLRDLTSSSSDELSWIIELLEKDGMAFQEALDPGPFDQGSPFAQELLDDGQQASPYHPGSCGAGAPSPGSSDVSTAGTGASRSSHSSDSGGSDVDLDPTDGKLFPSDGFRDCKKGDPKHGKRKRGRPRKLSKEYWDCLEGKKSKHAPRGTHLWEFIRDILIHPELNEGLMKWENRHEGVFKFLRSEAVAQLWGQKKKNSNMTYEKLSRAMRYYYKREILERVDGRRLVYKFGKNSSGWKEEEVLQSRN
# How it was run: as §1
# [8] = target: ETV1 (Homo sapiens, UniProt P50549 1-477)
# How it was run: as §1
# [9] = target: T6, ERF (Homo sapiens, UniProt P50548 1-548)
# T6 sequence: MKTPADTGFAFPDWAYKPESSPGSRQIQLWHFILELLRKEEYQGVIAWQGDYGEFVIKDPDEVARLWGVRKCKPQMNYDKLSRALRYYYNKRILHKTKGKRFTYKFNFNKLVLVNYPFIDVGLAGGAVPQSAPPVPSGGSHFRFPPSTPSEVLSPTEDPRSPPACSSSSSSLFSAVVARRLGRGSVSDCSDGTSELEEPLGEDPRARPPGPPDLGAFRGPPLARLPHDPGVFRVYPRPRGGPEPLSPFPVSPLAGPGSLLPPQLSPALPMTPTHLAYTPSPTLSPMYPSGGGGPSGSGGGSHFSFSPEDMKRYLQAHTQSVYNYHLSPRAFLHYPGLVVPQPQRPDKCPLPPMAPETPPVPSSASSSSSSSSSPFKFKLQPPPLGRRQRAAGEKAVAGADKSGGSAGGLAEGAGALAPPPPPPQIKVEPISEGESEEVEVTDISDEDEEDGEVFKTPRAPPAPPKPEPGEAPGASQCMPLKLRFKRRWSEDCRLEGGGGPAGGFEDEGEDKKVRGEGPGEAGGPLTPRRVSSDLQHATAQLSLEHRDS
# How it was run: as §1
# [10] = target: T7, ETV7 (Homo sapiens, UniProt Q9Y603 1-341)
# T7 sequence: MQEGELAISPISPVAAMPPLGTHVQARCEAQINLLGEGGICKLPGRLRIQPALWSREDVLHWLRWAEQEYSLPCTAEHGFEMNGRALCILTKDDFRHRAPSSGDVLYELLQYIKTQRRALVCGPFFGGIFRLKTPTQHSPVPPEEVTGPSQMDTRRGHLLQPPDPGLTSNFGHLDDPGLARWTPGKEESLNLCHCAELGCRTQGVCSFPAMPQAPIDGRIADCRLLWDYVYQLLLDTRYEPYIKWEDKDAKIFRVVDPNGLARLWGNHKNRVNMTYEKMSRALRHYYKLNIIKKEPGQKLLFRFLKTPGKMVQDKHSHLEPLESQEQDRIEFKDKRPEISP
# How it was run: as §1
# [11] = target: T8, ETV3 (Homo sapiens, UniProt P41162-2 1-143)
# T8 sequence: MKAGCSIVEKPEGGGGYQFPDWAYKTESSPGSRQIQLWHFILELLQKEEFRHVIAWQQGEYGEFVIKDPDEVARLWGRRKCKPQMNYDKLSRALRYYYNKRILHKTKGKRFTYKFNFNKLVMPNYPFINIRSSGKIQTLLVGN
# How it was run: as §1
# [12] = target: ETV6 (Homo sapiens, UniProt P41212 1-452)
# How it was run: as §1
# Sequence of ELF4 (Q99607 whole entry): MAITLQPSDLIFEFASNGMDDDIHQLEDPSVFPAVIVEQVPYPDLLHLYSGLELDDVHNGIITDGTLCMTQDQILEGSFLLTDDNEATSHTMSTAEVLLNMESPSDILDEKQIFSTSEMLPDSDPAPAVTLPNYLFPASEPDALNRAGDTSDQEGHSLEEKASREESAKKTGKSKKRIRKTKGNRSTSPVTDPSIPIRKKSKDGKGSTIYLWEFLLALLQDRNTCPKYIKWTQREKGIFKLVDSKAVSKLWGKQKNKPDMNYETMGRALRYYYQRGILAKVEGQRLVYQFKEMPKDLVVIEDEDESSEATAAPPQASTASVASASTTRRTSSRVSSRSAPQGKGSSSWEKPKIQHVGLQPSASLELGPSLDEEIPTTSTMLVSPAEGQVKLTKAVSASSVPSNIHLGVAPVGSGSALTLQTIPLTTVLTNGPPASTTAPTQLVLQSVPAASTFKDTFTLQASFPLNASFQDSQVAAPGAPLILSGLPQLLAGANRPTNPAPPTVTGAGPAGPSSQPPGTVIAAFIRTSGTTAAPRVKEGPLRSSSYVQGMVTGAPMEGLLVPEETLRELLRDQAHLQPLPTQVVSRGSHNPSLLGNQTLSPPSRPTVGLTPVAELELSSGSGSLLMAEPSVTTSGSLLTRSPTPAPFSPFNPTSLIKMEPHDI
# Sequence of ETV5 (P41161 whole entry): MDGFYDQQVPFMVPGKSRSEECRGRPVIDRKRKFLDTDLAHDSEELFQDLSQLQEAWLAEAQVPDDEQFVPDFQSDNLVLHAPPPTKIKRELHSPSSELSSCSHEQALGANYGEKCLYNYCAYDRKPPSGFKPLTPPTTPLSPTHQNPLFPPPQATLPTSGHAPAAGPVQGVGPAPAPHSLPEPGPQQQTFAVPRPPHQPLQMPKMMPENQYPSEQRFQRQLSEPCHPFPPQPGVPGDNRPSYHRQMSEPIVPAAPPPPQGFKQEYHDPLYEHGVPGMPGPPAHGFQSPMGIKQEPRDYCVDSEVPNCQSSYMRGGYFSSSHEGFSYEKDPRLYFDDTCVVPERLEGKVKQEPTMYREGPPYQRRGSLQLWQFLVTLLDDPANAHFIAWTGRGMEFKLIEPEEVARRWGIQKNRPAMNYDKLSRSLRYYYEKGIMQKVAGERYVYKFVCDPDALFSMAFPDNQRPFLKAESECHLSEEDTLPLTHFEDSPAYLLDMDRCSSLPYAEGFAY
# Sequence of ETV1 (P50549 whole entry): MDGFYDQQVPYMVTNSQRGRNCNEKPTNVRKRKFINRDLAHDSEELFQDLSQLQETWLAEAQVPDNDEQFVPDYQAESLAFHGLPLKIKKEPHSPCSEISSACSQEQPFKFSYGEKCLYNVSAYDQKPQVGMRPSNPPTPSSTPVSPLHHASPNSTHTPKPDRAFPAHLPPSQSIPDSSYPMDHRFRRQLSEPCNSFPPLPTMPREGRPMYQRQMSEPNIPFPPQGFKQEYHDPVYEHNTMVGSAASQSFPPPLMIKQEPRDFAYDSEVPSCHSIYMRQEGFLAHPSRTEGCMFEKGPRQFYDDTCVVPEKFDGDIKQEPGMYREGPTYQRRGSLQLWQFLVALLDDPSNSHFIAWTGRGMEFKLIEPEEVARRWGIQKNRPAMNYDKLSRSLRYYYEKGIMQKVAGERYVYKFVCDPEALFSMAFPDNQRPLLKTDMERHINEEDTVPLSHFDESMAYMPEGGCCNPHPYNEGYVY
# Sequence of ETV6 (P41212 whole entry): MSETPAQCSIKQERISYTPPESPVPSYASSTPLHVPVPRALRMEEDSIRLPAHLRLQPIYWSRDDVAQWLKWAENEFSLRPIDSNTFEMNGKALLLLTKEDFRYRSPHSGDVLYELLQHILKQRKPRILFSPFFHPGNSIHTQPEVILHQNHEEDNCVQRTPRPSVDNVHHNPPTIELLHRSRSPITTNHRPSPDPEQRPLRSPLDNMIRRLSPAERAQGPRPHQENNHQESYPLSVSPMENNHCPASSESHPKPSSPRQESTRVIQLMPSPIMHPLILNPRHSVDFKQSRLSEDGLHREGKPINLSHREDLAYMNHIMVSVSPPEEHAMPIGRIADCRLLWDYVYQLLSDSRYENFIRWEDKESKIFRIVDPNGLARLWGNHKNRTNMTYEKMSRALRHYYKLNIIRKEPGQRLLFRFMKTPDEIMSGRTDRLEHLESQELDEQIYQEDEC
sequence,measurement,setting,value
AGAAGT,binding signal,[1],"1.05 fold enrichment (6-mer frequency, TF over GST control)"
same,binding signal,[2],"1.06 fold enrichment (6-mer frequency, TF over GST control)"
same,binding signal,[3],"1.09 fold enrichment (6-mer frequency, TF over GST control)"
same,binding signal,[4],"1.06 fold enrichment (6-mer frequency, TF over GST control)"
same,binding signal,[5],"1.16 fold enrichment (6-mer frequency, TF over GST control)"
same,binding signal,[6],"1.03 fold enrichment (6-mer frequency, TF over GST control)"
same,binding signal,[7],"1.05 fold enrichment (6-mer frequency, TF over GST control)"
same,binding signal,[8],"1.05 fold enrichment (6-mer frequency, TF over GST control)"
same,binding signal,[9],"1.05 fold enrichment (6-mer frequency, TF over GST control)"
same,binding signal,[10],"1.13 fold enrichment (6-mer frequency, TF over GST control)"
same,binding signal,[11],"1.01 fold enrichment (6-mer frequency, TF over GST control)"
same,binding signal,[12],"1.07 fold enrichment (6-mer frequency, TF over GST control)"
